# Assay results: PubChem BioAssay (Tox21)
# Where “and” joins values, the source holds several entries; their conditions need not be identical. Equal values may be shown once. Unmarked numbers belong to inactive results. Results filed as inconclusive are left out. Entries that show only a call come without a potency. Calls of active or inactive are those of the source. Unless noted, the call rests on the fitted dose curve; in most records, active means well fitted curve in the direction sought with a large enough effect in the repeat runs; inconclusive means weak or mixed curves; inactive means no such curve, though single readings can be large; an effect the other way counts as inactive or inconclusive.
# Key:
# [1] = qHTS assay to identify small molecule antagonists of the sonic hedgehog signaling (Shh) pathway (AID 1259369; calls by dose curve; further: nearly all actives have a fitted effect of over 45% in size; further: potency means the concentration at half of the fitted maximal effect)
# Outline: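 NIH/3T3-derived Gli1-Luc reporter cells plated 4 h, dosed with compound, then stimulated with conditioned medium for 24 h at 37 C. Firefly luciferase luminescence read after 30 min with detection reagent at room temperature.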
# [2] = biological target: Estrogen receptor beta (Homo sapiens) (UniProt Q92731); assay: qHTS assay to identify small molecule agonists of the estrogen receptor beta (ER-beta) signaling pathway (AID 1259377; active means well fitted activation curve with a large enough effect in the signal ratio in the repeat runs, not every such curve was filed as active; the % refers to the signal ratio)
# Sequence of Estrogen receptor beta (Homo sapiens) (Q92731 whole entry, looked up): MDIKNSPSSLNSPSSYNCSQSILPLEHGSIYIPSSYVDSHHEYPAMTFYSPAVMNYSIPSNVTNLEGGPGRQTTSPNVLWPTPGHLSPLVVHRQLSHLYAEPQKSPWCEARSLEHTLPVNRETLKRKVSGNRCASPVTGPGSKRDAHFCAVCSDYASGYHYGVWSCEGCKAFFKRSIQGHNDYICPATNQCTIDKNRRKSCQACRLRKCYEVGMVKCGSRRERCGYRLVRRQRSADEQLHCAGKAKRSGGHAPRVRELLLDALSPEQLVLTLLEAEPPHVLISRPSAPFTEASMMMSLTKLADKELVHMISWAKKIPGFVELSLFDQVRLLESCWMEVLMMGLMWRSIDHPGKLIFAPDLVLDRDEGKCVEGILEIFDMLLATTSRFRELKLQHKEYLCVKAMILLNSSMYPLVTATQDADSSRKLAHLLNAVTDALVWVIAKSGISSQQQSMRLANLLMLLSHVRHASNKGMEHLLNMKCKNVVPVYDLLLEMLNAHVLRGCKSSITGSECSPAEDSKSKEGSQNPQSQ
# Outline: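 Screening used GripTite ER-beta-UAS-bla cells held in 2% charcoal-stripped FBS medium. After overnight (16 hr) compound incubation at 37C, beta-lactamase activity was detected with a FRET substrate by fluorescence.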
# [3] = qHTS assay to identify small molecule agonists of the androgen receptor (AR) signaling pathway in the presence of an antagonist - cell viability counter screen (AID 1259379);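 further: MDA-kb2 human breast cancer cells carrying an MMTV luciferase reporter; series mostly up to about 92 µM; nearly all actives have a fitted effect of over 25% in size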
# Outline: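 MDA-kb2 cells (MMTV-luciferase, AR/GR), 3,000/well, 5 h attachment, then 3.0 µM nilutamide (final) and compounds at 15 concentrations. Viability by CellTiter-Fluor fluorescence after 16 h at 37 °C, 0% CO2, in the reporter wells.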
# [4] = qHTS assay to identify small molecule agonists of the estrogen receptor beta (ER-beta) signaling pathway - cell viability counter screen (AID 1259380); further: nearly all actives have a fitted effect of over 30% in size
# Outline: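 ER-beta-UAS-bla HEK293T cells in medium with 2% charcoal-stripped FBS, pre-incubated 6 hr, then treated 16 hr at 37C. Cytotoxicity read in the same wells by CellTiter-Glo luminescence after 30 min at room temperature.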
# [5] = qHTS assay to identify small molecule antagonists of the estrogen receptor beta (ER-beta) signaling pathway - cell viability counter screen (AID 1259382); further: series mostly up to about 92 µM; nearly all actives have a fitted effect of over 55% in size
# Outline: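 ER-beta-UAS-bla HEK293T cells in 2% charcoal-stripped FBS medium, treated with compound plus 1 nM 17-beta-estradiol for 16 h at 37C. Viability read by CellTiter-Glo luminescence after 30 min at room temperature in the same wells.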
# [6] = qHTS assay to identify small molecule agonists or antagonists of the thyroid stimulating hormone receptor (TSHR) signaling pathway - wild type cell line counter screen (AID 1259384; calls by dose curve)
# Outline: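 Wild-type HEK293 cells were plated 18 h at 37 C/5% CO2, pin-dosed with compound plus Ro20-1724 medium, held 30 min at room temperature, then given cAMP-d2 and anti-cAMP-cryptate; fluorescence was read after 1 h. Fifteen concentrations, triplicate.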
# [7] = biological target: Thyrotropin receptor (Homo sapiens) (UniProt P16473); assay: qHTS assay to identify small molecule antagonists of the thyroid stimulating hormone receptor (TSHR) signaling pathway (AID 1259385; calls by dose curve; further: nearly all actives have a fitted effect of over 20% in size; further: potency means the concentration at half of the fitted maximal effect)
# Sequence of Thyrotropin receptor (Homo sapiens) (P16473 whole entry, looked up): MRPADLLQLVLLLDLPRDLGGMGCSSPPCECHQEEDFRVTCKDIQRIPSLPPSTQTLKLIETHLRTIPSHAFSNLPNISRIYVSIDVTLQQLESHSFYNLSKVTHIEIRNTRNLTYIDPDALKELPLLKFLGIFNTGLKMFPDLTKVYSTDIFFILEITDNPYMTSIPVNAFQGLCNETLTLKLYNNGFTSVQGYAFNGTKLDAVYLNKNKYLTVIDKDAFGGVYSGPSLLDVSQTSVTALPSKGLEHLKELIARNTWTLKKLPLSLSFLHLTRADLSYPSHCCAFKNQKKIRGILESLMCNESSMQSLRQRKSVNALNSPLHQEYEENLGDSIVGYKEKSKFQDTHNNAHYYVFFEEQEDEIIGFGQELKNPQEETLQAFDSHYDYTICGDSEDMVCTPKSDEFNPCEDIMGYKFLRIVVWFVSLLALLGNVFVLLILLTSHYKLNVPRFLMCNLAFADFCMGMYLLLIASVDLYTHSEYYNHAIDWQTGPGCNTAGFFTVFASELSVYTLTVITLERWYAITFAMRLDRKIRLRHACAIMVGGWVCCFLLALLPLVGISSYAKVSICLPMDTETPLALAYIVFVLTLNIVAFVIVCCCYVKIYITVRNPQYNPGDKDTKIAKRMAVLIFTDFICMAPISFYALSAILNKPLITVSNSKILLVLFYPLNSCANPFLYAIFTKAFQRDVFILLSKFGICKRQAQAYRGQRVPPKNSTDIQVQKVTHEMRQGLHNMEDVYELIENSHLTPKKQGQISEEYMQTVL
# Outline: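 TSHR-HEK293 cells were plated and held 18 h at 37C/5% CO2, then given compound plus Ro20-1724 and stimulated with TSH at 1.5 ng/mL final. After 30 min at room temperature, cAMP was detected with cAMP-d2/anti-cAMP-cryptate (1 h) by fluorescence.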
# [8] = qHTS assay to identify small molecule agonists of the estrogen receptor alpha (ER-alpha) signaling pathway in the presence of an antagonist - cell viability counter screen (AID 1259386);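 further: series mostly up to about 92 µM; cells exposed to compounds for 22 h at 37 °C before the viability read; nearly all actives have a fitted effect of over 30% in size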
# Outline: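 Cell viability in VM7Luc4E2 cells (endogenous full-length ER-alpha) measured by CellTiter-Fluor fluorescence in the same wells as the luciferase screen. Cells pre-cultured 5 days in charcoal-stripped serum, then treated 22 h with compounds at 15 concentrations plus 10.0nM ICI-182,780.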
# [9] = biological target: Progesterone receptor (Homo sapiens) (UniProt P06401); assay: qHTS assay to identify small molecule agonists of the progesterone receptor (PR) signaling pathway (AID 1346784; calls by dose curve; further: nearly all actives have a fitted effect of over 30% in size)
# Sequence of Progesterone receptor (Homo sapiens) (P06401 whole entry, looked up): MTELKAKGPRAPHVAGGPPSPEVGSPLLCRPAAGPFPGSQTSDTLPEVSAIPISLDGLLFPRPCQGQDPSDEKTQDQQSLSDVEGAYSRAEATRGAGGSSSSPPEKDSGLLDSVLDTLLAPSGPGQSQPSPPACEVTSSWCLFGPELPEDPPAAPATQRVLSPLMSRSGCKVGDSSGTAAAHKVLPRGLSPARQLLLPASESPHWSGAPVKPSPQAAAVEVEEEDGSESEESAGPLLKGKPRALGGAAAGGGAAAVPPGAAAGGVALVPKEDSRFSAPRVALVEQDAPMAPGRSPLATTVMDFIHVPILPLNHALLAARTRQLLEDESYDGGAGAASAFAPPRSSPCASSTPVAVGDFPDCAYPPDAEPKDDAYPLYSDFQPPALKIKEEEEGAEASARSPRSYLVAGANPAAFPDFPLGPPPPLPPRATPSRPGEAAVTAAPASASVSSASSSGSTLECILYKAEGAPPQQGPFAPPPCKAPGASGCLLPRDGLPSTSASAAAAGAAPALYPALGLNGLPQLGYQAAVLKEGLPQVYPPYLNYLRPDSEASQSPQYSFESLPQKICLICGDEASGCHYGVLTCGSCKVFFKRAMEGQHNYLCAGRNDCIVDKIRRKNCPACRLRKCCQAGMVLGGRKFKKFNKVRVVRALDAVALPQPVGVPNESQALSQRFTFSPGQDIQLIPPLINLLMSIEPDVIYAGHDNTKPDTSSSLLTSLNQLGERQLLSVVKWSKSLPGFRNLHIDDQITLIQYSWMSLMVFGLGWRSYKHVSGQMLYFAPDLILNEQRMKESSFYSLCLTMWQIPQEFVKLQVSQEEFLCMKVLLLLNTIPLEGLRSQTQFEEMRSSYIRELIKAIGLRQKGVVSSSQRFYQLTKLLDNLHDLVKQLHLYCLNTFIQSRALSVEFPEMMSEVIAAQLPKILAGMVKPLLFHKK
# Outline: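 Seed PR-UAS-bla HEK 293T cells (2% charcoal-stripped FBS), incubate 6 hr at 37C; add compounds in DMSO, 16 hr at 37C; add LiveBLAzer B/G substrate, 2 hr RT; read fluorescence intensity.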
# [10] = biological target: Progesterone receptor (Homo sapiens) (UniProt P06401); assay: qHTS assay to identify small molecule antagonists of the progesterone receptor (PR) signaling pathway (AID 1346795; active means well fitted inhibition curve with a large enough effect in the signal ratio in the repeat runs, not every such curve was filed as active; the % refers to the signal ratio)
# Outline: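 Screening used a GripTite HEK293T line with PR-responsive UAS-beta-lactamase. Cells were challenged with compound in the presence of 1 nM R5020 final for 16 hr at 37C; B/G FRET substrate, 2 hr room temperature, fluorescence.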
# [11] = qHTS assay to identify small molecule agonists of the progesterone receptor (PR) signaling pathway - cell viability counter screen (AID 1346799; calls by dose curve; further: nearly all actives have a fitted effect of over 45% in size)
# Outline: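 Using the same plates as the PR reporter screen, HEK293T PR-UAS-bla cells received compounds for 16 hr at 37C and were then lysed with CellTiter-Glo; luminescence was read 30 min later at room temperature.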
# [12] = qHTS assay to identify small molecule antagonists of the TGF-beta/Smad signaling pathway - cell viability counter screen (AID 1346824); further: nearly all actives have a fitted effect of over 50% in size
# Outline: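 SBE-bla HEK 293T cells were plated overnight at 37 C, then given compounds in DMSO plus TGF-beta1 (added as 0.25 ng/mL solution) for 5 hr. After the bla read, CellTiter-Glo was added to the same wells and luminescence read after 30 min at room temperature.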
# [13] = qHTS assay to identify small molecule agonists of the TGF-beta/Smad signaling pathway - cell viability counter screen (AID 1346829); further: top concentration of the series differs between compounds; nearly all actives have a fitted effect of over 45% in size
# Outline: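 In parallel with the Smad reporter read, viability of HEK 293T cells stably carrying SBE-bla is quantified by ATP luminescence following 5 hr compound treatment.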
# [14] = biological target: Thyrotropin-releasing hormone receptor (Homo sapiens) (UniProt P34981); assay: qHTS assay to identify small molecule antagonists of the thyrotropin-releasing hormone receptor (TRHR) signaling pathway (AID 1346877; active means well fitted inhibition curve with a large enough effect in the repeat runs, not every such curve was filed as active; further: series mostly up to about 51 µM)
# Sequence of Thyrotropin-releasing hormone receptor (Homo sapiens) (P34981 whole entry, looked up): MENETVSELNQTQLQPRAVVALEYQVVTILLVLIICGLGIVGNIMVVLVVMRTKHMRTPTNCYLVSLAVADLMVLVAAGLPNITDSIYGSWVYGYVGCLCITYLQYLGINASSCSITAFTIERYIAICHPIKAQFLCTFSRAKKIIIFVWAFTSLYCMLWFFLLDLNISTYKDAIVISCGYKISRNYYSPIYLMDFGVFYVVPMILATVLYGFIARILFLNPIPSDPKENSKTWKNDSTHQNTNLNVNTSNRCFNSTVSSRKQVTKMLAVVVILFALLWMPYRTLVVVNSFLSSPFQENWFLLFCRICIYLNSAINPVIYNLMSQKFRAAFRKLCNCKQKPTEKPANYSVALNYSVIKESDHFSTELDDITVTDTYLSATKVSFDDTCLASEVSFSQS
# Outline: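 TRHR-expressing HEK293 cells loaded with calcium dye for 2 h at 37 C; compounds pre-incubated 5 min at room temperature before TRH challenge at 1 nM final. Intracellular calcium fluorescence read kinetically for 3 min; 15 concentrations in triplicate.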
# [15] = biological target: Thyrotropin-releasing hormone receptor (Homo sapiens) (UniProt P34981); assay: qHTS assay to identify small molecule agonists of the thyrotropin-releasing hormone receptor (TRHR) signaling pathway (AID 1346891; calls by dose curve; further: series mostly up to about 58 µM)
# Outline: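 Overnight-plated (18 h, 37 °C, 5% CO2) TRHR-Hek293 cells; 2 h calcium dye at 37 °C; compound in DMSO; 3-min kinetic fluorescence read.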
# [16] = Human pregnane X receptor (PXR) small molecule agonists, qHTS cell viability counter screen (AID 1346977); further: nearly all actives have a fitted effect of over 50% in size
# Outline: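 After a 5hr pre-incubation, PXR-Luc HepG2 cells received compounds plus positive control in DMSO and were kept 24hr at 37C. Cell viability was quantified by fluorescence from CellTiter-Fluor added for the final hour.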
# [17] = biological target: Estrogen receptor (Homo sapiens) (UniProt P03372); assay: qHTS assay to identify small molecule agonists of the estrogen receptor alpha (ER-alpha) signaling pathway in the presence of an antagonist (AID 1259383; calls by dose curve; further: top concentration of the series differs between compounds; nearly all actives have a fitted effect of over 15% in size)
# Sequence of Estrogen receptor (Homo sapiens) (P03372 whole entry, looked up): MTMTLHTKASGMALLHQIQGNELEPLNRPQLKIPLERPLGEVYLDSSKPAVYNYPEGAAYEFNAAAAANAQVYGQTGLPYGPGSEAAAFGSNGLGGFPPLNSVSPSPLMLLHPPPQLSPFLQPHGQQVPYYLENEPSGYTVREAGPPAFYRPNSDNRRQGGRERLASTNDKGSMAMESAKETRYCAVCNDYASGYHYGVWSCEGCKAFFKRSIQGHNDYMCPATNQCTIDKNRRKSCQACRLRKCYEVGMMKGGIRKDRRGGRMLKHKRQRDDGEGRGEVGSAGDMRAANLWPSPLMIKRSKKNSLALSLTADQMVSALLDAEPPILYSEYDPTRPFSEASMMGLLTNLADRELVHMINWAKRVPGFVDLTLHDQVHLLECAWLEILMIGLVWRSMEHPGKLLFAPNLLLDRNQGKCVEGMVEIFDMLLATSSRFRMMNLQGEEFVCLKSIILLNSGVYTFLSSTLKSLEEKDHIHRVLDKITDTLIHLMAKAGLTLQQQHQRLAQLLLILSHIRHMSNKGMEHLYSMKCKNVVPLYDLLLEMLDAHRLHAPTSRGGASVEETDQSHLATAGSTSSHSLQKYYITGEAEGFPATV
# Outline: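 VM7Luc4E2 cells express endogenous full-length ER-alpha with an ERE-luciferase reporter and were hormone-deprived for 5 days. Compounds at 15 concentrations were added with 10.0nM ICI-182,780 for 22hr at 37C. Luminescence was read with ONE-Glo.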
# [18] = qHTS assay to identify small molecule agonists of the TGF-beta/Smad signaling pathway (AID 1346859; active means well fitted activation curve with a large enough effect in the signal ratio in the repeat runs, not every such curve was filed as active; the % refers to the signal ratio; further: series mostly up to about 77 µM)
# Outline: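 Beta-lactamase reporter activity downstream of Smad binding elements was measured in stably transfected HEK 293T cells; compounds were incubated for 5 hr, substrate for 2 hr at room temperature.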
# [19] = qHTS assay to identify small molecule antagonists of the progesterone receptor (PR) signaling pathway - cell viability counter screen (AID 1346798); further: series mostly up to about 92 µM; nearly all actives have a fitted effect of over 50% in size
# Outline: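 Measures cytotoxicity in parallel with the PR antagonist reporter read: HEK293T PR-UAS-bla cells get compound and R5020 for 16 hr, and remaining viable cells are quantified by CellTiter-Glo luminescence.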
# [20] = biological target: Estrogen receptor beta (Homo sapiens) (UniProt Q92731); assay: qHTS assay to identify small molecule antagonists of the estrogen receptor beta (ER-beta) signaling pathway (AID 1259378; active means well fitted inhibition curve with a large enough effect in the signal ratio in the repeat runs, not every such curve was filed as active; the % refers to the signal ratio)
# Outline: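 ER-beta-UAS-bla HEK293T (GripTite) cells in 2% charcoal-stripped FBS medium were preincubated 6 hr at 37C, dosed with compound, then stimulated with 1 nM E2 (final) for 16 hr; beta-lactamase reporter read by B/G FRET fluorescence after 2 hr substrate loading.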
SMILES,Potency [1],outcome [2],Potency [3],Potency [4],Potency [5],outcome [6],Potency [7],Potency [8],Potency [9],Potency [10],Potency [11],Potency [12],outcome [13],outcome [14],outcome [15],Potency [16],Potency [17],outcome [18],Potency [19],outcome [20]
CCCCCCCCS(=O)(=O)Cl,inactive,inactive,inactive,inactive,inactive,inactive,inactive,inactive,inactive,inactive,inactive,inactive,inactive,inactive,inactive,inactive,,,,
COC(=O)NN,inactive,inactive,inactive,inactive,inactive,inactive,inactive,inactive,inactive,inactive,,inactive,inactive,inactive,inactive,inactive,inactive,inactive,,
O=C(O)CNC(=O)c1ccc([N+](=O)[O-])cc1,inactive,inactive,inactive,,inactive,,,inactive,inactive,inactive,inactive,inactive,,inactive,inactive,inactive,,inactive,inactive,
C[C@H]1C[C@@H](O)CC(C)(C)C1,inactive,inactive,inactive,,inactive,inactive,inactive,inactive,inactive,inactive,,inactive,inactive,inactive,inactive,inactive,,inactive,inactive,inactive
CC[N+](C)(C)c1cccc(O)c1,inactive,inactive,inactive,,inactive,inactive,inactive,inactive,inactive,,inactive,,inactive,,,inactive,,inactive,inactive,
CCS(=O)(=O)c1ccc(OC)c(C(=O)OC)c1,inactive,,inactive,inactive,inactive,,,inactive,,,,inactive,inactive,inactive,inactive,inactive,inactive,inactive,inactive,inactive
C=C(C)CS(=O)(=O)O,inactive,,inactive,inactive,inactive,inactive,inactive,inactive,inactive,inactive,inactive,inactive,,,inactive,inactive,inactive,inactive,inactive,
O=C1CCCC(=O)C1,inactive,,inactive,inactive,inactive,,,inactive,inactive,inactive,,inactive,inactive,,inactive,inactive,,inactive,inactive,inactive
CCCCOCCOCCOCc1cc2c(cc1CCC)OCO2,1.39 µM (active) and 2.66 µM (active),,inactive,inactive,inactive,inactive,23.7 µM (active),inactive,inactive,,inactive,inactive,,inactive,inactive,inactive,,inactive,inactive,inactive
CC(C)(O)C(=O)c1ccccc1,inactive,,inactive,inactive,inactive,inactive,inactive,inactive,inactive,inactive,,,inactive,inactive,inactive,inactive,inactive,inactive,inactive,inactive
NC(CSCC(=O)O)C(=O)O (configuration not stated),inactive,,inactive,,inactive,,,inactive,,inactive,inactive,inactive,inactive,inactive,inactive,inactive,inactive,inactive,inactive,inactive
CCOC(=O)CCC(C)=O,inactive,,inactive,,inactive,,,inactive,inactive,inactive,inactive,,inactive,,,inactive,inactive,inactive,,inactive
C/C=C(\C)C#N,inactive,,inactive,,inactive,,inactive,inactive,inactive,inactive,inactive,inactive,inactive,,inactive,inactive,inactive,,,inactive
CN1CCCC1,inactive,,inactive,inactive,inactive,inactive,inactive,inactive,inactive,inactive,inactive,inactive,inactive,,inactive,inactive,inactive,,inactive,
O=C1CC2CC1C1CCCC21 (configuration not stated),inactive,,inactive,,inactive,inactive,inactive,inactive,inactive,inactive,inactive,,,inactive,inactive,inactive,inactive,inactive,inactive,inactive
